# Bioassay records deposited in PubChem by The Scripps Research Institute Molecular Screening Center.
# Hits are enriched below; roughly 2.4% of the tested compounds scored in any of these assays.
# CHRM1 PAM = human M1 muscarinic receptor positive allosteric modulators, primary screen, CHO-K1 cells, Fluo-8 calcium fluorescence, 1536-well; Muscarinic acetylcholine receptor M1 (Homo sapiens), P11229; CHO-K1 hM1, ACh EC20; 0% = ACh EC20, 100% = maximal ACh; activation, % at 3 µM; 0.088% of 360,000 active; AID 588819, 2011; in the data active = activation above about 19%, passing the limit was not always enough
# Target sequence (P11229 whole entry, looked up): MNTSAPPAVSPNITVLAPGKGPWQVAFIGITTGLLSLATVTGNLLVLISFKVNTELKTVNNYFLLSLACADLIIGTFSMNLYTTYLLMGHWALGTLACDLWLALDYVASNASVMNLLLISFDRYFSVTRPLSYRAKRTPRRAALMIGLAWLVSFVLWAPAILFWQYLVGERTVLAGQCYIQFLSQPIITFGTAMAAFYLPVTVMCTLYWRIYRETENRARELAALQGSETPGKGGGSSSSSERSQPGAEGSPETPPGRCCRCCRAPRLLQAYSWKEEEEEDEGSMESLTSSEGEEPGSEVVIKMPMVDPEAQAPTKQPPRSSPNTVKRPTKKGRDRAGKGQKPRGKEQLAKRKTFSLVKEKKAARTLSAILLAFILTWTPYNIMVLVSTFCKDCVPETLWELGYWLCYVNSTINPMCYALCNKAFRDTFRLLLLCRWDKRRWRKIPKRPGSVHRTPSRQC
# M1 PAM parental = nonselective calcium activators in parental CHO-K1 cells, primary screen, counter-screen for M1 PAM project, cell-based, Fluo-8 calcium fluorescence, full deck, 1536-well. ATP EC20; 0% at ATP EC20, 100% at ATP max. activation, % at 3 µM. 0.02% of 360,000 active. AID 602247, 2012;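 active = activation above the run cutoff, the mean activation of all test compounds plus 3 SD, cut at about 40% in these data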;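 also: peak over basal fluorescence ratio in a 140 s read after ATP addition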
# M1 ag = human M1 muscarinic receptor agonists, primary screen, Fluo-8 calcium fluorescence, CHO-K1 cells, HTS. Muscarinic acetylcholine receptor M1 (Homo sapiens), P11229. CHO-K1 hM1, agonist mode; 0% DMSO, 100% acetylcholine EC100. activation, % at 3 µM. 0.33% of 360,000 active;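 active = activation above the run's mean compound activation plus 3 SD, cut at about 16% in these data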;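 also: peak over basal fluorescence ratio within a 140 s kinetic read after compound addition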
# M1 ag parental = counter-screen for M1 agonists: effect in parental CHO-K1 cells; Fluo-8 calcium fluorescence; scaled to maximal ATP response, vehicle zero; activation, % at 3 µM; 0.48% of 360,000 active; AID 602248, 2012; in the data active = activation above about 15%;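 also: untransfected CHO-K1 host cells lacking M1 receptor as counterscreen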
# CHO-K1 Ca antag = M1 antagonist counterscreen hit in parental CHO-K1 cells; 0.6% of 360,000 active; ATP-induced calcium, Fluo-8 fluorescence; inhibition, % at 3 µM; AID 602250;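 active = inhibition above a per-plate cutoff, the plate's mean sample inhibition plus 3 SD, cut at about 24% in these data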;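 also: 0% = DMSO plus EC80 ATP and 100% = DMSO alone without ATP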
# M1 antag = human M1 muscarinic receptor antagonists, primary screen, CHO-K1 cells, Fluo-8 calcium fluorescence, 1536-well | CHO-K1 hM1, ACh EC80 antagonist | inhibition, % at 3 µM | 1.3% of 360,000 active | AID 588852, 2011;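 active = percent inhibition above its own plate's cutoff, namely the mean of that plate's compound wells plus 3 SD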;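 also: peak over basal fluorescence ratio during 140 s after agonist addition; 0% = ACh EC80 plus DMSO and 100% = DMSO alone without agonist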
# The depositor's hits bear a star; . = not tested or not shown.
SMILES,CHRM1 PAM,M1 PAM parental,M1 ag,M1 ag parental,CHO-K1 Ca antag,M1 antag
CN1CCN(c2ccc(NC(=O)c3ccc(Oc4ccccc4)cc3)cc2)CC1,-30.4,-11.1,-10.0,2.0,-0.3,46.0*
COCCNC(=O)CCc1nnc(C2(c3ccc(Cl)cc3)CCC2)o1,8.3,4.2,-7.3,15.8*,10.8,1.2
C/C(=N\NC(=O)OC(C)(C)C)c1ccc(-n2ccnc2)cc1,-2.2,-5.0,0.3,0.9,-1.1,9.2
COc1ccc(N2C(=NC(=O)C3CCCCC3)SC3CS(=O)(=O)CC32)c(OC)c1 (stereo unspecified),-1.8,0.0,-1.6,0.5,-7.7,-0.5
COc1ccc(N2C(=O)CCC(C(=O)O)C2c2ccc(OC)c(OC)c2)cc1 (stereo unspecified),5.3,12.5,-5.0,0.2,-4.8,3.3
COc1ccc(C)cc1NC(=O)COC(=O)Cc1ccc(-c2ccccc2)cc1,4.1,23.2,-4.8,1.3,-4.0,-9.9
CCc1ccc(N2CC(C(=O)OCC(=O)Nc3ccc(C#N)cc3)CC2=O)cc1 (stereo unspecified),-0.1,-5.2,-3.0,2.4,6.1,3.2
CC1(C)CC(NC(=O)N2c3ccccc3Sc3ccccc32)CC(C)(C)N1,-24.1,9.9,-7.9,0.9,-7.9,49.6*
COc1cccc(C(=O)Nc2ccccc2N2CCOCC2)c1,9.2,2.9,-2.5,90.8*,67.7*,-11.5
N#Cc1ccc(C=NN2CCCCCC2)cc1,-2.4,8.5,-4.7,1.5,-14.3,-15.1
CC(=O)Nc1cccc(-n2nnc(SCC(=O)Nc3ccc(F)c(Cl)c3)n2)c1,0.8,-1.5,0.3,22.0*,15.3,-3.8
COc1ccc(NCC(=O)N/N=C/C=C\c2ccccc2)cc1,10.8,14.0,-1.0,0.3,-4.1,-7.1
COc1cc(/C=C/C(O)=C/C(=O)/C=C/c2ccc(O)cc2)ccc1O,-19.9,-10.0,18.3*,16.6*,19.3,39.3*
O=S(=O)(Nc1ccccc1-c1ccccc1)c1ccccc1,8.5,21.3,-6.8,0.5,-22.9,-22.5
O=C(NCCNC(=O)Nc1ccc(Cl)cc1)Nc1ccc(Cl)cc1,-2.4,-19.5,0.2,-0.5,0.5,4.2
c1ccc(-c2ccccc2OCCCCN2CCCCCC2)cc1,-26.3,15.1,-9.5,3.8,-1.7,35.2*
Fc1c(F)c(F)c(CSc2nc3ccccc3[nH]2)c(F)c1F,-3.4,9.7,-3.2,1.2,-7.4,4.7
COCCN1CCC(CO)C1 (stereo unspecified),12.9,18.4,-0.6,0.8,-12.2,-22.4
CN(CCCNC(=O)c1cccc(N2CCCC2=O)c1)c1ccccc1,-14.3,-4.2,-5.6,1.2,5.1,29.9*
Cc1cc(C)cc(-c2nnc(SCC(=O)NCC3CCCO3)o2)c1 (stereo unspecified),28.4*,12.7,0.7,0.2,-15.7,-24.5
Cc1cc(C)c(S(=O)(=O)Nc2ccccc2-c2ccccc2)c(C)c1,-2.4,44.2*,-14.5,0.5,-22.0,-4.2
Cc1cc(C)c2c(CN3CCN(CCO)CC3)cc(=O)oc2c1,-7.0,-6.7,-6.8,-0.6,29.4*,7.2
CN1CCC(=NNc2ncnc3sc4c(c23)CCCC4)CC1,-3.5,-6.2,-8.0,-0.1,27.1*,12.8
COc1ccc(CN(C)C(=O)C2CCN(C(=O)Nc3ccccc3)CC2)cc1,-6.5,-27.2,0.0,0.8,25.5*,18.7
COc1ccc(NC(=O)c2cc(-c3ccc(F)cc3OC(C)C)n[nH]2)cn1,-4.7,19.9,-3.5,5.2,5.4,8.0
SMILES,CHRM1 PAM,M1 PAM parental,M1 ag,M1 ag parental,CHO-K1 Ca antag,M1 antag
CC(=O)Nc1sc2c(c1C(c1ccccc1Cl)N1CCN(CCO)CC1)CCCC2 (stereo unspecified),-26.3,14.2,-8.0,1.1,1.6,45.1*
N#C/C(=C\c1c[nH]c2ccccc12)C(N)=O,5.3,-9.7,2.0,0.8,-2.0,-3.8
CCOC(=O)C1(C)CCCN(C(=O)c2ccc(C)c(F)c2)C1 (stereo unspecified),1.2,12.5,-8.0,0.8,-8.6,-14.7
CC(=O)c1ccc2c(c1)N(C)c1ccccc1S2,10.5,4.0,-2.3,-0.4,19.5,-14.3
CCN(CC)CCOC(c1ccccc1)c1ccc(C)cc1 (stereo unspecified),-25.8,19.4,-7.2,1.1,1.2,96.3*
O=C1C=C(c2ccc(Cl)c(C(F)(F)F)c2)C[C@@H](c2ccc3c(c2)OCO3)C1,-1.6,-0.8,-5.3,-0.3,4.5,1.0
CC1(C(=O)NS(=O)(=O)C2CC2)CCN(C(=O)c2ccccc2F)C1 (stereo unspecified),18.2,22.8,1.4,0.7,-8.8,-26.6
O=C1N/C(=C/c2ccc(N3CCOCC3)o2)C(=O)N1c1cccc(Cl)c1,-9.2,-10.3,-2.6,-0.1,29.0*,13.7
CCOc1ccc(NC(=S)N(CCCN2CCCC2)Cc2cccn2Cc2ccc(Cl)cc2)cc1,5.1,6.1,-4.6,0.9,-3.1,-3.6
CCNC(=S)NC1CC2CCCC(C1)N2CCc1ccccc1 (stereo unspecified),-27.5,10.1,-8.3,0.2,-6.8,72.4*
CC(=O)c1cccc(NS(=O)(=O)c2ccc(-c3cnc(C4CC4)o3)cc2)c1,-11.7,0.7,3.6,16.2*,12.1,32.1*
CCOC(=O)C1(CCOc2ccccc2)CCN(Cc2nccn2CC)CC1,-27.5,20.6,-9.7,1.9,-2.8,27.1*
CCN(CC)CC#CCC1(O)c2ccccc2-c2ccccc21,-24.4,5.6,-10.2,1.0,-13.2,25.8*
CCOC(=O)C1CCCN(C(=O)CN2C(=O)c3ccccc3S2(=O)=O)C1 (stereo unspecified),4.6,10.0,-1.9,0.9,-19.1,-7.3
CC(=O)Nc1ccc(C(=O)COC(=O)C2CC2)c(F)c1,9.9,-30.3,4.6,0.2,27.7*,0.4
CC(C)c1ccc(NC(=O)c2cc(S(=O)(=O)N3CCCC3)c[nH]2)cc1,-29.8,3.8,-9.1,3.5,-5.1,35.4*
O=C(c1ccc2c(=O)n3c(nc2c1)CCCCC3)N1CCN(C(c2ccccc2)c2ccccc2)CC1,-33.9,10.8,-14.3,-0.4,-29.4,78.9*
CC(C)(C)CC(C)(C)NCC(O)COc1ccc2c(c1)CCC2 (stereo unspecified),-24.2,12.6,-2.8,2.5,1.7,49.1*
